In publication PMC5540273 (PLoS ONE, 2017):

Columns and labels:
Conditions in all cases: concentration: 1 μM,replicates: in singlicate; n = 1
[1] = system: TYK2(JH2domain-pseudokinase)
TYRO3 = system: TYRO3
ULK1 = system: ULK1
ULK2 = system: ULK2
ULK3 = system: ULK3
VEGFR2 = system: T1, VEGFR2
T1 construct: gene KDR

VPS34 = system: T2, VPS34
T2 construct: gene PIK3C3

VRK2 = system: VRK2
WEE1 = system: WEE1
WEE2 = system: WEE2
WNK1 = system: WNK1
WNK2 = system: WNK2
WNK3 = system: WNK3
WNK4 = system: WNK4
YANK1 = system: T3, YANK1
T3 construct: gene STK32A

YANK2 = system: T4, YANK2
T4 construct: gene STK32B

YANK3 = system: T5, YANK3
T5 construct: gene STK32C

YES = system: T6, YES
T6 construct: gene YES1

YSK1 = system: T7, YSK1
T7 construct: gene STK25

YSK4 = system: T8, YSK4
T8 construct: gene MAP3K19
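Note: KINOMEscan kinase panel screen.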

SMILES	%Inh [1] [%]	%Inh (TYRO3) [%]	%Inh (ULK1) [%]	%Inh (ULK2) [%]	%Inh (ULK3) [%]	%Inh (VEGFR2) [%]	%Inh (VPS34) [%]	%Inh (VRK2) [%]	%Inh (WEE1) [%]	%Inh (WEE2) [%]	%Inh (WNK1) [%]	%Inh (WNK2) [%]	%Inh (WNK3) [%]	%Inh (WNK4) [%]	%Inh (YANK1) [%]	%Inh (YANK2) [%]	%Inh (YANK3) [%]	%Inh (YES) [%]	%Inh (YSK1) [%]	%Inh (YSK4) [%]
CS(=O)(=O)Nc1ccc(-c2ccnc3[nH]ccc23)cc1 [GSK993273]	24	0	64	10	95.4	48	31	0	5	0	13	14	9	0	12	0	20	8	51	96.5
Cc1ccc(Nc2ccnc(Nc3ccc4c(c3)CS(=O)(=O)C4)n2)cc1O.Cl [GW579362]	99.5	79	55	2	99.5	93.6	76	0	50	98.3	0	33	33	9	26	0	0	81	39	99.1
OCCn1cc(-c2cnc3nnn(Cc4ccc5ncccc5c4)c3n2)cn1	0	0	0	0	0	0	17	0	0	0	0	0	0	0	3	0	0	0	0	0
CCNCC(Cc1ccccc1)NC(=O)c1cc(Br)c(-c2ccnc3[nH]ccc23)s1.Cl.Cl (stereo not shown) [GSK1383280]	10	0	0	0	8	36	0	0	0	7	0	0	9	28	23	0	11	19	18	92.5
CC(=O)Nc1ccc(-c2cc3ncnc(SCC(=O)O)c3s2)cc1	0	0	10	13	15	27	0	0	0	4	2	0	0	2	0	0	26	0	11	50
Cn1ccc2ncnc(Oc3ccc(NC(=O)Nc4cccc(C(F)(F)F)c4)c(Cl)c3)c21	0	0	0	0	1	98.2	0	0	3	9	0	0	0	0	0	0	13	0	0	77
CC(=O)c1c(-c2ccncc2)[nH]c(-c2ccncc2)c1C [GW493036]	90	0	3	0	10	0	50	55	17	0	14	0	50	62	0	0	9	17	0	78
O=C(NOCC1CC1)c1cc(Br)c(F)c(F)c1Nc1ccc(I)cc1Cl	0	0	0	0	10	0	0	0	0	0	0	0	0	16	0	0	2	0	0	0
CC(C(=O)NC1CCN(c2ccnc(Nc3ccc(F)cc3)n2)C1)c1ccc(Cl)cc1 (stereo not shown) [GSK1379713]	0	0	7	0	2	3	4	0	6	13	1	0	73	0	0	0	0	0	0	0
CS(=O)c1ccc(-c2coc3ccc(-c4n[nH]c(=O)o4)cc23)cc1 (stereo not shown)	47	0	35	0	0	17	94.3	0	2	16	0	0	0	0	9	10	0	0	7	55
CN(c1ccccc1CNc1nc(Nc2ccc3c(c2)CC(=O)N3)ncc1C(F)(F)F)S(C)(=O)=O	0	0	71	69	40	28	0	0	0	0	0	0	0	0	11	0	0	29	11	91.4
CCCC(=O)Nc1n[nH]c2ncccc12 [SB-601436]	0	0	0	18	0	0	0	0	0	0	0	0	0	14	0	0	0	0	0	0
O=C(Nc1cccc(C(F)(F)F)c1)c1cccc(Oc2ccc3nccn3n2)c1	44	2	2	10	23		35	0	13	7	16	0	26	15	0	0	30	0	0	77
Cl.c1ccc(Oc2ccc(Nc3ccnc4cc(-c5ccc(CN6CCNCC6)o5)ccc34)cc2)nc1 [GW567142]	10	0	0	16	0	25	0	0	8	0	0	16	11	0	0	0	0	70	22	30
Cc1ccc(C(=O)Nc2ccc(Oc3ccc4nc(NC(=O)C5CC5)cn4c3)c(F)c2)c(=O)n1-c1ccccc1	0	81	0	0	7	99.1	43	0	0	0	0	0	0	0	0	0	0	71	0	0
Nc1nccc(-c2ccc3c(N)n[nH]c3c2)n1 [GSK1034945]	52	0	41	13	4	0	0	0	35	0	6	0	3	0	21	0	9	0	17	72
